Compound activity from PubChem.
PrP UTR inh: suppresses PrP 5' UTR mRNA reporter expression. AID 488862. inhibition, % (test concentration not listed). cell-based PrP 5' UTR mRNA reporter, plate reader. 0.35% of 340,000 active; in the data active means inhibition above about 52%; further: 0 = median of the neutral control wells
Sa ugtP lethal: growth inhibition of S. aureus ugtP deletion strain; S. aureus RN4220 ugtP deletion, OD600 growth, 16 h; growth inhibition, % (concentration not given with the values); 0.54% of 330,000 active; AID 1259309; in the data active means growth inhibition above about 68%;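 further: plate controls were untreated wells for no effect and antibiotic for full effect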
PfHsp40 rescue: restores yeast growth despite PfHsp40 toxicity | S. cerevisiae expressing PfHsp40, growth rescue, ATP luminescence | growth rescue, % at 12.5 µM | AID 504582 | 0.68% of 340,000 active; in the data active means growth rescue above about 28%, passing the limit was not always enough;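 further: yeast W303a lacking pdr1 and pdr3 grown in galactose medium; growth measured after three days at 30 °C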
TcdB inh: TcdB glycohydrolase inhibition. P18177. TcdB glycohydrolase enzymatic assay, plate reader. inhibition, % at 9.99 µM. 0.24% of 350,000 active; in the data active means inhibition above about 10%
RN4220 kill: S. aureus RN4220 growth inhibition. OD600, 16 h. inhibition, % (no concentration beside the values). 0.33% of 330,000 active; in the data active means inhibition above about 85%;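 further: plate controls were untreated cells for no effect and reference antibiotic for full effect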
* marks the source's active call; other numbers are inactive results; ? = inconclusive; · = no result shown. Hits are enriched below; roughly 1.2% of the tested compounds scored in any of these assays.

SMILES	PrP UTR inh	Sa ugtP lethal	PfHsp40 rescue	TcdB inh	RN4220 kill
CCOC(=O)CC1c2ccc(C(F)(F)F)cc2S(=O)(=O)N1c1cccc(OC)c1 (stereo not drawn)	·	3.3	·	·	8.5
COc1ccc(-c2ccc([C@@H]3[C@@H](CO)N(C(=O)NC4CCCC4)[C@H]3C#N)cc2)cc1	·	·	·	-3.0	·
C=C(C)C(O)CC/C(C)=C/Cc1c(O)ccc(C(=O)/C=C/c2ccc(O)cc2)c1O (stereo not drawn)	-3.4	90.7*	?	0.5	98.6*
O=C(COc1ccc([N+](=O)[O-])cc1)Nc1nc(-c2ccccn2)cs1	-4.8	-7.9	270.7*	-0.3	11.6
NC(=O)CC(NC(=O)c1ccccc1)c1ccc(NCCc2ccc(F)cc2)c([N+](=O)[O-])c1 (stereo not drawn)	-11.8	0.0	-0.2	10.1*	4.4
CSc1nc(Cl)c(Cc2ccc(OC(C)C)cc2)c(N2CCOCC2)n1	-26.2	97.5*	-0.3	·	-4.8
COc1ccccc1N1CCN(C(=O)c2c(C)cc(=O)oc2C)CC1	-22.6	1.8	-0.1	·	-9.9
c1ccc(CSc2ccc(-c3ccccn3)nn2)nc1	-59.7	-3.4	415.8*	1.3	2.2
Cc1ccc(NS(=O)(=O)c2ccc3[nH]c(=O)sc3c2)cc1	-2.1	99.8*	-1.2	0.6	-8.7
Cc1ccc(C(=O)CC(=O)c2ccc(C(C)(C)C)cc2)cc1	-35.8	28.0	36.3*	1.3	-11.7
N#CCC(=O)NN=Cc1cc([N+](=O)[O-])ccc1N1CCOCC1	·	6.3	·	·	5.0
O=C(Cc1cccnc1)N1CC2(C1)[C@H](c1ccccc1)[C@@H](CO)N2C(=O)C1CCC1	·	·	·	0.3	·
C#CCOCCOCCOCCNc1nc(N2CCN(C(=O)C(CCCCN)n3cc(CN)nn3)CC2)nc(N2CCN(C(=O)C(C(C)O)n3cc(C(N)CCCCN)nn3)CC2)n1 (stereo not drawn)	·	2.2	·	·	5.9
COc1ccc(-c2nn(-c3ccccc3)cc2/C=N/NC(=O)c2ccc(Br)o2)cc1	-30.9	·	1.7	·	·
COc1ccc2c3c(n(C)c2c1)[C@@H](CO)N(Cc1ccccc1F)CC31CN(C(=O)C2CCOCC2)C1	·	·	·	-0.6	·
O=C(Nc1ccc(N2CCOCC2)c(Cl)c1)c1ccc([N+](=O)[O-])o1	-27.4	96.4*	7.5	4.7	64.9
CC(C)NC(=O)Nc1ccc2c(c1)C(=O)N([C@@H](C)CO)C[C@@H](C)[C@H](CN(C)C(=O)c1ccncc1)OCCCC[C@H](C)O2	·	·	·	-5.9	·
COc1cccc(-n2nnnc2SCC(=O)Nc2ccccc2OC)c1	-11.1	4.0	0.3	0.6	4.5
NC(N)=NN=Cc1ccc(OCc2ccc(Cl)cc2)cc1	·	100.0*	·	·	100.3*
O=C(Sc1ccc(Cl)cc1)c1ccccn1	-27.9	84.3*	21.7	0.0	-1.0
Fc1cccc(NC(=S)NNc2c3ccccc3nc3ccccc23)c1	-9.5	5.4	5.9	19.5*	-5.4
NC(N)=NN=Cc1ccc(OCc2ccccc2)c(OCc2ccccc2)c1	·	100.5*	·	·	100.7*
CCCC(=O)Nc1ccc2c(c1)C(=O)N(C)C[C@@H](OC)[C@H](C)CN(CCC)[C@H](C)CO2	·	·	·	1.0	·
O=C(NCC[C@@H]1CC[C@H](NC(=O)C2CCOCC2)[C@H](CO)O1)c1cc(Cl)cc(Cl)c1	·	·	·	-0.6	·
CC(=NNC(=S)N1CCCC1)c1ccccn1	·	·	·	-3.1	·
SMILES	PrP UTR inh	Sa ugtP lethal	PfHsp40 rescue	TcdB inh	RN4220 kill
O=C(CC(=O)c1c(F)cccc1Cl)c1ccccc1O	·	10.1	112.1*	0.1	12.2
On1ccccc1=S	-37.0	·	381.8*	-11.7	·
O=C(NN=Cc1ccncc1)c1ccc(OCc2ccccc2)cc1	·	-6.2	·	·	-2.8
Cc1nn(C(C)C(=O)NC2C(=O)N3C(C(=O)O)=C(CSc4nnnn4C)CSC23)cc1Cl (stereo not drawn)	-9.0	98.6*	-0.3	1.8	99.8*
Cc1cccc(C)c1NC(=O)C1CCCN1S(=O)(=O)c1ccc(-c2ccc(=O)[nH]n2)s1 (stereo not drawn)	16.4	99.2*	1.7	0.9	98.0*
CN(C)S(=O)(=O)c1ccc(N2CCCC2)c(C(=O)NNC(=O)c2ccccc2)c1	-10.7	75.4	0.1	0.3	95.5*
CCOc1cc(/C=C/c2nc3cc(C)c(C)cc3s2)ccc1OCC(=O)N1CCOCC1	-19.5	-5.1	1.3	2.0	8.5
Cc1csc(C(C#N)C(=O)c2cc3ccccc3o2)n1 (stereo not drawn)	-81.6	79.1	1.8	0.4	83.6*
C=CC1=C(C(=O)O)N2C(=O)C(NC(=O)C(=NOCC(=O)O)c3csc(N)n3)C2SC1 (stereo not drawn)	·	98.5*	·	·	93.0*
COc1cc([N+](=O)[O-])cc(/C=N/NC(=O)c2cc(-c3ccccc3)nc3ccccc23)c1O	3.6	·	?	-0.3	·
